Where “and” joins values, the source holds several entries; their conditions need not be identical. Equal values may be shown once. Results filed as inconclusive are left out. Entries that show only a call come without a potency. Calls of active or inactive are those of the source. The call rests on the fitted dose curve; in most records, active means well fitted inhibition curve with a large enough effect in the repeat runs; inconclusive means weak or mixed curves; inactive means no such curve, though single readings can be large or run the other way.
biological target: Cytochrome P450 2D6 (Homo sapiens) (UniProt P10635); assay: Cytochrome P450 Family 2 Subfamily D Member 6 (CYP2D6) small molecule antagonists: luciferase reporter qHTS assay (AID 1671196); details: P450-Glo CYP2D6 enzyme assay, luciferin luminescence, 1 h; series mostly up to 115 µM
In short: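 Read-out is luminescence from luciferin formed by CYP2D6 turnover of a proluciferin substrate, recorded as relative luminescence units. Reactions ran 1 h at room temperature after NADPH regeneration solution was added.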
Further: nearly all actives have a fitted effect of over 50% in size.
Potency means the concentration at half of the fitted maximal effect.

Cytochrome P450 2D6 (Homo sapiens), sequence (P10635 whole entry, looked up): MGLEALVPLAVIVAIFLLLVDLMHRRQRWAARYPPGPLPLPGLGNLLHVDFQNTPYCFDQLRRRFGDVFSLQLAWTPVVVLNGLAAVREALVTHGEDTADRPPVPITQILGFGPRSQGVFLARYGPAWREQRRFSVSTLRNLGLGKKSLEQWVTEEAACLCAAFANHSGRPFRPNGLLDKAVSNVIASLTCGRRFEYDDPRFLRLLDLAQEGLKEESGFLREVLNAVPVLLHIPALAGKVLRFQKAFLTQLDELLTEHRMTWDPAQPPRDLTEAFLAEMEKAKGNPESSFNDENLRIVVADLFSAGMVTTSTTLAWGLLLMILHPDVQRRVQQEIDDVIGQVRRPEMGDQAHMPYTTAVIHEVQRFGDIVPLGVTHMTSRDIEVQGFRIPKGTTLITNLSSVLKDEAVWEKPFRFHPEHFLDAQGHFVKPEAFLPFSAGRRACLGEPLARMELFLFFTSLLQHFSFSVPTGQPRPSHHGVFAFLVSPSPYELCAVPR

Row | SMILES | Potency
1 | O=C1Cc2cc(Cl)ccc2N1 | inactive
2 | C/C=C(/C(=C/C)c1ccc(O)cc1)c1ccc(O)cc1 | inactive
3 | NCCNCCO | 28.6 µM (active)
4 | N#CCCN(CCO)CCO | inactive
5 | CCCCCCCC/C=C\CCCCCCCCCCCC(=O)O | inactive
6 | CCn1cc(C(=O)O)c(=O)c2cc(F)c(N3CCNCC3)cc21 | inactive
7 | CCCCN1CCCC1C(=O)Nc1c(C)cc(C)cc1C (stereo unspecified) | 3.09 µM (active)
8 | Oc1cc2c(cc1O)[C@H]1c3ccc(O)c(O)c3OC[C@@]1(O)C2 | 36 µM (active)
9 | CC[C@]1(O)C[C@H]2CN(CCc3c([nH]c4ccccc34)[C@@](C(=O)OC)(c3cc4c(cc3OC)N(C=O)[C@H]3[C@@](O)(C(=O)OC)[C@H](OC(C)=O)[C@]5(CC)C=CCN6CC[C@]43[C@@H]65)C2)C1 | inactive
10 | C[C@@H]1CN(CCCn2c3ccccc3c3ccccc32)C[C@H](C)N1 | 0.389 µM (active)
11 | CC(=O)OCC[N+](C)(C)C | inactive
12 | Cc1ccccc1S | 28.5 µM (active)
13 | CCC(C)COC(C)=O (stereo unspecified) | inactive
14 | O=C(O)C[C@H](NC(=O)OCc1ccccc1)C(=O)O | inactive
15 | O=C(O)CCC(=O)C(=O)O | 71 µM (active)
16 | CN1C(C(=O)Nc2ccccn2)=C(O)c2sccc2S1(=O)=O | inactive
17 | CN(C(=O)CN(CCO)CC(=O)N(C)C(C)(C)Cc1ccccc1)C(C)(C)Cc1ccccc1 | 4.36 µM (active)
18 | CCN(CC)CCNC(=O)COc1ccc(OC)cc1 | 13.8 µM (active)
19 | C[C@@H]1CC(=O)NN=C1c1ccc(NN=C(C#N)C#N)cc1 | inactive
20 | Cc1ccc(CO)cc1 | inactive

Row | SMILES | Potency
21 | CCOC(C)=O | inactive
22 | C[C@@H](O)[C@H]1C(=O)N2C(C(=O)O)=C([C@H]3CCCO3)S[C@H]12 | inactive
23 | O=c1[nH]ncc2ccccc12 | inactive
24 | C=C(C)C(=O)OCCCCCCCCCCCCC | inactive
25 | FC(F)(F)c1ccccc1Cl | 46 µM (active)
26 | CC1=C(Br)C(=O)C(Br)=C/C1=C(/c1ccccc1S(=O)(=O)O)c1cc(Br)c(O)c(Br)c1C | 21.6 µM (active)
27 | CC(C)Nc1cccnc1N1CCN(C(=O)c2cc3cc(NS(C)(=O)=O)ccc3[nH]2)CC1 | 5.49 µM (active)
28 | CC=C(Cl)Cl | inactive
29 | CC(=O)Nc1ccc(C)cc1C | inactive
30 | CC(CCC(=O)O)C(=O)O (stereo unspecified) | 63.4 µM (active)
31 | O=C=Nc1cccc(C(F)(F)F)c1 | inactive
32 | CN1C(=O)OC(C)(C)C1=O | inactive
33 | CC(=O)OCC(=O)NCCCOc1cccc(CN2CCCCC2)c1 | 15.5 µM (active)
34 | c1cc(N(CC2CO2)CC2CO2)ccc1Cc1ccc(N(CC2CO2)CC2CO2)cc1 (stereo unspecified) | inactive
35 | O=C1c2ccccc2C(=O)C1(O)O | 35.8 µM (active)
36 | O=C(O)c1cccc(-c2noc(-c3ccccc3F)n2)c1 | 3.47 µM (active)
37 | O=C1NCCN1CCO | inactive
38 | CCCCCCCCC(CCCCCC)C(=O)O (stereo unspecified) | inactive
39 | Cc1ccc(Cl)c(Nc2ccccc2C(=O)O)c1Cl | inactive

biological target: Cytochrome P450 2C9 (Homo sapiens) (UniProt P11712); assay: Cytochrome P450 Family 2 Subfamily C Member 9 (CYP2C9) small molecule antagonists: luciferase reporter qHTS assay (AID 1671198); details: P450-Glo CYP2C9 enzyme assay, luciferin luminescence; series mostly up to 115 µM
In short: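 Enzyme-substrate mix preincubated with compound 10 min at room temperature; reaction started with NADPH regeneration solution, 1 h 37C. Luminescent luciferin product read after 20 min detection reagent.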

Cytochrome P450 2C9 (Homo sapiens), sequence (P11712 whole entry, looked up): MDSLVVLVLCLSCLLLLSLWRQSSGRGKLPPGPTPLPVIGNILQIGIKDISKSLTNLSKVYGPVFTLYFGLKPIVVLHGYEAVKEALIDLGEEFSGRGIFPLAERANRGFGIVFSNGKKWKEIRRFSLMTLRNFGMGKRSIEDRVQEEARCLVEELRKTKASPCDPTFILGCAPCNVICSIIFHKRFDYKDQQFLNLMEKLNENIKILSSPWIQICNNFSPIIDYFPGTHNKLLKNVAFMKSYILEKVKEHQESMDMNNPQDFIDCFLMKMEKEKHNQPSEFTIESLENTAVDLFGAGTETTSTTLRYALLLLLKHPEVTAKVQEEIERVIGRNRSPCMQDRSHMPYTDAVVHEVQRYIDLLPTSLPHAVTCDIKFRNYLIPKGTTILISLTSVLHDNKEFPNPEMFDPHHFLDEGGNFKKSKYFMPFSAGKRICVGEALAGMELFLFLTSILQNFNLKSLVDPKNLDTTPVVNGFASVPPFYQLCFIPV

Row | SMILES | Potency
40 | O=C1Cc2cc(Cl)ccc2N1 | 17.4 µM (active)
41 | C/C=C(/C(=C/C)c1ccc(O)cc1)c1ccc(O)cc1 | 17.4 µM (active)
42 | NCCNCCO | inactive
43 | N#CCCN(CCO)CCO | inactive
44 | CCCCCCCC/C=C\CCCCCCCCCCCC(=O)O | inactive
45 | CCn1cc(C(=O)O)c(=O)c2cc(F)c(N3CCNCC3)cc21 | inactive
46 | CCCCN1CCCC1C(=O)Nc1c(C)cc(C)cc1C (stereo unspecified) | inactive
47 | Oc1cc2c(cc1O)[C@H]1c3ccc(O)c(O)c3OC[C@@]1(O)C2 | 32.1 µM (active)
48 | CC[C@]1(O)C[C@H]2CN(CCc3c([nH]c4ccccc34)[C@@](C(=O)OC)(c3cc4c(cc3OC)N(C=O)[C@H]3[C@@](O)(C(=O)OC)[C@H](OC(C)=O)[C@]5(CC)C=CCN6CC[C@]43[C@@H]65)C2)C1 | inactive
49 | C[C@@H]1CN(CCCn2c3ccccc3c3ccccc32)C[C@H](C)N1 | inactive
50 | CC(=O)OCC[N+](C)(C)C | inactive
51 | Cc1ccccc1S | 45.2 µM (active)
52 | CCC(C)COC(C)=O (stereo unspecified) | inactive
53 | O=C(O)C[C@H](NC(=O)OCc1ccccc1)C(=O)O | inactive
54 | O=C(O)CCC(=O)C(=O)O | inactive
55 | CN1C(C(=O)Nc2ccccn2)=C(O)c2sccc2S1(=O)=O | 13.8 µM (active)
56 | CN(C(=O)CN(CCO)CC(=O)N(C)C(C)(C)Cc1ccccc1)C(C)(C)Cc1ccccc1 | 30.9 µM (active)
57 | CCN(CC)CCNC(=O)COc1ccc(OC)cc1 | inactive
58 | C[C@@H]1CC(=O)NN=C1c1ccc(NN=C(C#N)C#N)cc1 | 1.38 µM (active) and 1.23 µM (active)

Row | SMILES | Potency
59 | Cc1ccc(CO)cc1 | inactive
60 | CCOC(C)=O | inactive
61 | C[C@@H](O)[C@H]1C(=O)N2C(C(=O)O)=C([C@H]3CCCO3)S[C@H]12 | inactive
62 | O=c1[nH]ncc2ccccc12 | inactive
63 | C=C(C)C(=O)OCCCCCCCCCCCCC | inactive
64 | FC(F)(F)c1ccccc1Cl | inactive
65 | CC1=C(Br)C(=O)C(Br)=C/C1=C(/c1ccccc1S(=O)(=O)O)c1cc(Br)c(O)c(Br)c1C | 15.3 µM (active)
66 | CC(C)Nc1cccnc1N1CCN(C(=O)c2cc3cc(NS(C)(=O)=O)ccc3[nH]2)CC1 | 2.75 µM (active)
67 | CC=C(Cl)Cl | inactive
68 | CC(=O)Nc1ccc(C)cc1C | inactive
69 | CC(CCC(=O)O)C(=O)O (stereo unspecified) | inactive
70 | O=C=Nc1cccc(C(F)(F)F)c1 | inactive
71 | CC(=O)OCC(=O)NCCCOc1cccc(CN2CCCCC2)c1 | inactive
72 | c1cc(N(CC2CO2)CC2CO2)ccc1Cc1ccc(N(CC2CO2)CC2CO2)cc1 (stereo unspecified) | 17.8 µM (active)
73 | O=C(O)c1cccc(-c2noc(-c3ccccc3F)n2)c1 | 2.45 µM (active)
74 | O=C1NCCN1CCO | inactive
75 | CCCCCCCCC(CCCCCC)C(=O)O (stereo unspecified) | 25.2 µM (active)
76 | Cc1ccc(Cl)c(Nc2ccccc2C(=O)O)c1Cl | 17.4 µM (active)
